Calls of active or inactive are those of the source.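 How the source made its calls: active means viability loss from added drug above about 55%, and viability with drug at most 40%, in both replicates (limit read from the data, passing the limit was not always enough); inconclusive means both conditions met in only one replicate; inactive means neither replicate meets both conditions.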

The first assay in a line: MRP1 drug-resistance reversers in H69AR cells – cell-based, doxorubicin co-treatment, pilot screen (AID 601). The following applies: H69AR cells + 2 uM doxorubicin, CellTiter-Glo, 72 h; at 10 µM; stronger effect = higher value.
Regarding `CCOC(=O)c1cccc(NC(=O)CSc2nc3ccccc3c(=O)n2CC)c1`, the differential viability (reversal) was 4.1% (inactive).
On the same count and under the same terms, the result for `Cc1cc(C)n(-c2nc3nonc3nc2-n2nc(C)cc2C)n1` reads 14.7% (inactive); that for `COc1ccc(C)cc1S(=O)(=O)N(CC(=O)O)c1ccccc1`, -11.2% (inactive); that for `COc1cc(OC)cc(C(=O)N2CCN(C(=O)c3ccc(OC)c(OC)c3)CC2)c1`, -11.1% (inactive).
As for `Cc1cccc(-c2nc(CN3CCCC(C(=O)NC4CCCC4)C3)c(C)o2)c1` (stereo not given), the differential viability (reversal) is -11.2% (inactive).
Consider `CCOc1ccccc1OCC(=O)Nc1nnc(COC)s1`, for which the differential viability (reversal) was -1.57% (inactive).
Still for that read-out and setting: next, `CC(=O)OCC1OC(c2ccccc2)C(OC(C)=O)C(OC(C)=O)C1OC(C)=O` (stereo not given): -1.94% (inactive); `COc1ccc(-c2nnc(SCC(=O)Nc3ccc(Cl)cc3)n2C)cc1`: 8% (inactive).
The same measure, in the same setting: the result for `Cc1sc2c(c1C)CN(C1CC(C)(C)NC(C)(C)C1)CN2C(=O)c1ccco1` reads 0.235% (inactive); that for `C=C(c1cccc2ccccc12)P(=O)(O)O`, 6.39% (inactive); that for `CS(=O)(=O)C1=C(O)C(=O)N(c2ccccc2)C1c1ccccc1` (stereo not given), 10.3% (inactive).
In the case of `CCCN1CCN(CCCNC(=O)C2CCCN(c3nc4ccc(OCC)cc4s3)C2)CC1` (stereo not given), the differential viability (reversal) is -1.46% (inactive).
Same read-out and setting: the result for `CC(=O)Nc1ccc(Cl)cc1C(=O)O` reads 10.4% (inactive); that for `Cc1nc2ccccc2c2c1C(=O)N(CCC1=CCCCC1)C2=O`, -1.33% (inactive); that for `COc1ccc(-c2noc(-c3ccccc3C(=O)NCc3ccco3)n2)cc1`, -12.1% (inactive).
Take `COc1cccc(OC)c1C(=O)Nc1ccc(CN2CCCCC2)cc1`: the differential viability (reversal) was 8.96% (inactive).
Consider `CCOC(=O)C1=C(C)N=C2SCCC(=O)N2C1c1cc(Br)ccc1OC` (stereo not given), for which the differential viability (reversal) is 1.69% (inactive).
With `Cc1ccc2cc3cc(C(=O)N4CC(C)CC(C)C4)oc3nc2c1` (stereo not given), the differential viability (reversal) was 3.71% (inactive).
For `COC(=O)C1=C(C)OC(N)=C(C#N)C1c1c(C)nn(-c2ccccc2)c1Cl` (stereo not given), the differential viability (reversal) is -6.99% (inactive).
Still for that read-out and setting: the result for `COCC(=O)N(Cc1cc2cc(OC)ccc2[nH]c1=O)c1ccccc1` reads 3.91% (inactive); that for `O=C(COc1ccccc1)N1CCN(C(=O)c2cccc(F)c2)CC1`, 13.9% (inactive).
For `O=C(CCCCC(=O)NCc1cccs1)NCc1cccs1`, the differential viability (reversal) is 0.77% (inactive).
The same measure, in the same setting: next, `Cc1ccc(Cn2c(C(=O)NCCCN3CCOCC3)cc3sccc32)cc1`: -3.47% (inactive); `CCC(=O)N1CCNC(=O)C1CC(=O)Nc1ccc(C)c(Cl)c1` (stereo not given): 4.98% (inactive); `O=C1CSC(c2cn(-c3ccccc3)nc2-c2ccccc2)N1Cc1ccco1` (stereo not given): 17.7% (inactive).
Still for that read-out and setting: next, `COc1ccc(-c2cc(C(=O)Nc3ccc(C)cc3)no2)cc1`: 9.35% (inactive); `CCn1nnc(NC(=O)c2cc3ccccc3o2)n1`: 11.5% (inactive).
Consider `O=C(NCC(=O)N(c1cnc2ccccc2c1)C(C(=O)NC1CCCC1)c1ccncc1)c1ccco1` (stereo not given), for which the differential viability (reversal) was -3.65% (inactive).
The same measure, in the same setting: the result for `CCOC(=O)Nc1ccc(OC)cc1S(=O)(=O)N1CCCCC1` reads 17.7% (inactive); that for `CCN(CC)CCN1C(=O)C(=O)/C(=C(/O)c2c(C)[nH]c(C(=O)OC)c2C)C1c1ccccc1OC` (stereo not given), -21.3% (inactive).
For the compound `Cc1cc(Nc2ccccc2)n(CCC#N)n1`, the differential viability (reversal) is 9.18% (inactive).
On to `Cc1cc(C)n(-c2nc3c(c(=O)n(Cc4ccc(Cl)c(Cl)c4)c(=O)n3C)n2C)n1`, for which the differential viability (reversal) was 5.92% (inactive).
With `CCN(Cc1cc2cc(OC)ccc2[nH]c1=O)C(=O)Cc1ccc(OC)cc1`, the differential viability (reversal) is 6.29% (inactive).
Take `COc1cccc(CNC(=O)C2CCN(C(=O)N(C)C)CC2)c1`: the differential viability (reversal) was 0.06% (inactive).
Regarding `CCSc1cc(C2C(C(=O)OC)=C(C)NC3=C2C(=O)CCC3)c(C)o1` (stereo not given), the differential viability (reversal) was 5.68% (inactive).
In the case of `Cc1ccc2nc(NC(=O)C3CCCN(S(=O)(=O)c4cnc[nH]4)C3)sc2c1` (stereo not given), the differential viability (reversal) was -9.05% (inactive).
In the case of `C=CCn1c(SCc2ccc(C#N)cc2)nnc1-c1cccc(Cl)c1`, the differential viability (reversal) is -3.84% (inactive).
The same measure, in the same setting: the result for `C=CCn1c(SCC(=O)Nc2ccccc2OC)nnc1-c1ccco1` reads -16.8% (inactive).
Take `COCCNC(=O)C(c1ccc(O)cc1)N(Cc1ccco1)C(=O)CCC(=O)Nc1nccs1` (stereo not given): the differential viability (reversal) is 11.1% (inactive).
`Cc1cc(C)c(OCC(=O)Nc2ccc3c(c2)OCO3)cc1C`: the differential viability (reversal) was -3.51% (inactive).

The assay is the same for the next values; noted with them: H69AR cells + 2 uM doxorubicin, CellTiter-Glo, 72 h; measured here: viability with 2 uM doxorubicin; at 10 µM; stronger effect = lower value.
Turning to `CCOC(=O)c1cccc(NC(=O)CSc2nc3ccccc3c(=O)n2CC)c1`, the viability was 67%.
Turning to `Cc1cc(C)n(-c2nc3nonc3nc2-n2nc(C)cc2C)n1`, the viability is 90.3%.
On the same count and under the same terms, the result for `COc1ccc(C)cc1S(=O)(=O)N(CC(=O)O)c1ccccc1` reads 97.2%.
With `COc1cc(OC)cc(C(=O)N2CCN(C(=O)c3ccc(OC)c(OC)c3)CC2)c1`, the viability came out at 103%.
The same measure, in the same setting: the result for `Cc1cccc(-c2nc(CN3CCCC(C(=O)NC4CCCC4)C3)c(C)o2)c1` (stereo not given) reads 95.4%; that for `CCOc1ccccc1OCC(=O)Nc1nnc(COC)s1`, 93.3%; that for `CC(=O)OCC1OC(c2ccccc2)C(OC(C)=O)C(OC(C)=O)C1OC(C)=O` (stereo not given), 101%.
For `COc1ccc(-c2nnc(SCC(=O)Nc3ccc(Cl)cc3)n2C)cc1`, the viability worked out at 82.2%.
On the same count and under the same terms, the result for `Cc1sc2c(c1C)CN(C1CC(C)(C)NC(C)(C)C1)CN2C(=O)c1ccco1` reads 83.4%.
With `C=C(c1cccc2ccccc12)P(=O)(O)O`, the viability came out at 86.5%.
On the same count and under the same terms, next, `CS(=O)(=O)C1=C(O)C(=O)N(c2ccccc2)C1c1ccccc1` (stereo not given): 94.4%.
Same read-out and setting: next, `CCCN1CCN(CCCNC(=O)C2CCCN(c3nc4ccc(OCC)cc4s3)C2)CC1` (stereo not given): 88.8%; `CC(=O)Nc1ccc(Cl)cc1C(=O)O`: 95.3%.
As for `Cc1nc2ccccc2c2c1C(=O)N(CCC1=CCCCC1)C2=O`, the viability came out at 89.7%.
Take `COc1ccc(-c2noc(-c3ccccc3C(=O)NCc3ccco3)n2)cc1`: the viability is 94.9%.
Turning to `COc1cccc(OC)c1C(=O)Nc1ccc(CN2CCCCC2)cc1`, the viability turned out to be 80.4%.
For the compound `CCOC(=O)C1=C(C)N=C2SCCC(=O)N2C1c1cc(Br)ccc1OC` (stereo not given), the viability is 90.3%.
Consider `Cc1ccc2cc3cc(C(=O)N4CC(C)CC(C)C4)oc3nc2c1` (stereo not given), for which the viability stood at 85.5%.
On to `COC(=O)C1=C(C)OC(N)=C(C#N)C1c1c(C)nn(-c2ccccc2)c1Cl` (stereo not given), for which the viability turned out to be 86.7%.
Take `COCC(=O)N(Cc1cc2cc(OC)ccc2[nH]c1=O)c1ccccc1`: the viability came to 86.5%.
Still for that read-out and setting: the result for `O=C(COc1ccccc1)N1CCN(C(=O)c2cccc(F)c2)CC1` reads 86.7%; that for `O=C(CCCCC(=O)NCc1cccs1)NCc1cccs1`, 97%; that for `Cc1ccc(Cn2c(C(=O)NCCCN3CCOCC3)cc3sccc32)cc1`, 81.1%.
On the same count and under the same terms, the result for `CCC(=O)N1CCNC(=O)C1CC(=O)Nc1ccc(C)c(Cl)c1` (stereo not given) reads 90.8%.
On the same count and under the same terms, the result for `O=C1CSC(c2cn(-c3ccccc3)nc2-c2ccccc2)N1Cc1ccco1` (stereo not given) reads 70.6%; that for `COc1ccc(-c2cc(C(=O)Nc3ccc(C)cc3)no2)cc1`, 89.7%; that for `CCn1nnc(NC(=O)c2cc3ccccc3o2)n1`, 90%.
Take `O=C(NCC(=O)N(c1cnc2ccccc2c1)C(C(=O)NC1CCCC1)c1ccncc1)c1ccco1` (stereo not given): the viability came out at 93.7%.
On the same count and under the same terms, the result for `CCOC(=O)Nc1ccc(OC)cc1S(=O)(=O)N1CCCCC1` reads 81.3%; that for `CCN(CC)CCN1C(=O)C(=O)/C(=C(/O)c2c(C)[nH]c(C(=O)OC)c2C)C1c1ccccc1OC` (stereo not given), 89.5%.
On to `Cc1cc(Nc2ccccc2)n(CCC#N)n1`, for which the viability turned out to be 92.9%.
As for `Cc1cc(C)n(-c2nc3c(c(=O)n(Cc4ccc(Cl)c(Cl)c4)c(=O)n3C)n2C)n1`, the viability stood at 89.6%.
Same read-out and setting: next, `CCN(Cc1cc2cc(OC)ccc2[nH]c1=O)C(=O)Cc1ccc(OC)cc1`: 81.9%; `COc1cccc(CNC(=O)C2CCN(C(=O)N(C)C)CC2)c1`: 92.2%; `CCSc1cc(C2C(C(=O)OC)=C(C)NC3=C2C(=O)CCC3)c(C)o1` (stereo not given): 78.8%.
Same read-out and setting: next, `Cc1ccc2nc(NC(=O)C3CCCN(S(=O)(=O)c4cnc[nH]4)C3)sc2c1` (stereo not given): 90.9%; `C=CCn1c(SCc2ccc(C#N)cc2)nnc1-c1cccc(Cl)c1`: 84%.
For the compound `C=CCn1c(SCC(=O)Nc2ccccc2OC)nnc1-c1ccco1`, the viability came to 84.5%.
For `COCCNC(=O)C(c1ccc(O)cc1)N(Cc1ccco1)C(=O)CCC(=O)Nc1nccs1` (stereo not given), the viability stood at 88.3%.
The same measure, in the same setting: next, `Cc1cc(C)c(OCC(=O)Nc2ccc3c(c2)OCO3)cc1C`: 88%.

(Values after PubChem BioAssay.)
